Assay results taken from PubChem BioAssay.
The source made the active and inactive calls.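 The calls were made as follows, unless noted: active = inhibition at or above 50% at 10 µM; inactive = inhibition below 50%.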

Experiments:
[1] = inhibitors of TNFa-induced NFkB p65 translocation, primary screen, imaging, HUVEC, MLSMR starter and 10KST1 sets (AID 438;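 active = inhibition above 20% together with a positive visual image hit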;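 also: compound added about 3h40 before a 20 min TNFalpha stimulation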;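 as to inhibition: signal is the nuclear over cytoplasmic p65 intensity ratio per well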); settings: HUVEC TNFa-induced p65 nuclear translocation; cell count: measured here: nuclei count (cytotoxicity indicator), at 2.08 µM; inhibition: at 2 µM, stronger effect = higher value, 0% TNFa-plus-vehicle, 100% no-TNFa wells
[2] = reduction of polyQ htt aggregates in cells – imaging, exon1htt(103Q)mCFP cells, high-content imaging, primary screen (AID 483;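 active = visual image review flags a hit and inhibition of aggregation exceeds 20%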;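 also: compound exposure lasted 3 days before fixation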;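 as to nuclei count: percent of the per-plate median nuclei count of sample wells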); settings: exon1htt(103Q)mCFP cell line, aggregate imaging, at 2 µM; inhibition of aggregation: stronger effect = higher value; nuclei count: measured here: cell count, toxicity
[3] = endothelial E-selectin expression blockers – imaging, HUVEC, immunofluorescence, MLSMR starter and 10KST1 sets, primary screen (AID 487;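 active = visually confirmed hit in the image check and inhibition above 20%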;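 as to inhibition: signal is fraction of cell area covered by stained E-selectin grains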;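 as to nuclei count: 100% = median nuclei count of all wells on the same plate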); settings: HUVEC TNFalpha-induced E-selectin immunofluorescence imaging, at 2 µM; inhibition: stronger effect = higher value; nuclei count: measured here: cell number, toxicity
[4] = target: Voltage-gated potassium channel subunit beta-2 (Rattus norvegicus) (UniProt P62483); test: inhibitors of rat Kvbeta2 reductase activity – biochemical, NADPH fluorescence, primary screen (AID 622;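 active = fluorescence slope higher than the sample average by over 3 SD, cut at about -0.22 in these data, passing the limit was not always enough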;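 also: slope of raw intensity against log time taken from 70 to 1610 s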); settings: recombinant KvBeta, 4-cyanobenzaldehyde reduction, at 10 µM, stronger effect = higher value
[5] = target: Voltage-gated potassium channel subunit beta-2 (Rattus norvegicus) (UniProt P62483); test: enhancers of rat Kvbeta2 NADPH turnover – biochemical, NADPH fluorescence, primary screen (AID 623;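 active = NADPH fluorescence slope more negative than the mean of all samples by about 3 SD, 99.7% confidence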;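 also: fluorescence intensity change per second fitted from 20 to 320 s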); settings: Recombinant KvBeta, NADPH fluorescence decrease slope, 10 min; at 10 µM; stronger effect = lower value
[6] = target: Alpha-2C adrenergic receptor (Homo sapiens) (UniProt P18825); test: compounds altering alpha2C-coupled GIRK flux – cell-based, HEK293 alpha2C/GIRK1/2, thallium flux, primary screen (AID 624;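 active = fluorescence slope after compound addition differing from the mean of all screened samples at 99.7% confidence, in either direction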;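 also: slope of fluorescence ratio to pre-addition baseline per second over 15 to 24 s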); settings: thallium flux BTC fluorescence, at 10 µM, actives lie on both sides
[7] = blockers of RIG-like receptor reporter activation – cell-based, Sendai virus stimulus, luciferase, 10K MLSCN set, TLR/RLR signaling modifier project, primary screen (AID 602276); settings: HEK293 RL24 IRF3 luciferase reporter, at 10 µM, stronger effect = higher value;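 also: firefly luciferase from ISG56 promoter only with Renilla not read in this screen; 0% = Sendai virus plus DMSO and 100% = medium plus DMSO without virus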
[8] = TLR3 IRF3 reporter activation blockers – cell-based, poly I:C stimulus, luciferase, 10K MLSCN set, primary screen (AID 602277;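 active = inhibition of the reporter signal at or above 50%; inactive = inhibition below 50%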); settings: HEK293-TLR3 RL24 IRF3 luciferase reporter, at 10 µM, stronger effect = higher value

Chain of Alpha-2C adrenergic receptor (Homo sapiens) (P18825 whole entry, looked up): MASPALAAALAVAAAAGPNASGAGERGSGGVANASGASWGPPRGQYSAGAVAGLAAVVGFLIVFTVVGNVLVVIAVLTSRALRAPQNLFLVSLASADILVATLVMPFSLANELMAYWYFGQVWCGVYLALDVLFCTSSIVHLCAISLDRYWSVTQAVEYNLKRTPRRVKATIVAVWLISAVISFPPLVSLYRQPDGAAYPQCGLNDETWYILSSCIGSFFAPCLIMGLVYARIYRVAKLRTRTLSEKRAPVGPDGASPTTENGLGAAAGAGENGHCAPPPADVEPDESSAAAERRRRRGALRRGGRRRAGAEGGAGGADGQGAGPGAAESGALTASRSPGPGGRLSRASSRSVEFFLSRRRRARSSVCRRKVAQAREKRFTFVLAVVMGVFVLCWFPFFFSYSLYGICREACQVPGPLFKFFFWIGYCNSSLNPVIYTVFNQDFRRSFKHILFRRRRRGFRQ
Chain of Voltage-gated potassium channel subunit beta-2 (Rattus norvegicus) (P62483 whole entry, looked up): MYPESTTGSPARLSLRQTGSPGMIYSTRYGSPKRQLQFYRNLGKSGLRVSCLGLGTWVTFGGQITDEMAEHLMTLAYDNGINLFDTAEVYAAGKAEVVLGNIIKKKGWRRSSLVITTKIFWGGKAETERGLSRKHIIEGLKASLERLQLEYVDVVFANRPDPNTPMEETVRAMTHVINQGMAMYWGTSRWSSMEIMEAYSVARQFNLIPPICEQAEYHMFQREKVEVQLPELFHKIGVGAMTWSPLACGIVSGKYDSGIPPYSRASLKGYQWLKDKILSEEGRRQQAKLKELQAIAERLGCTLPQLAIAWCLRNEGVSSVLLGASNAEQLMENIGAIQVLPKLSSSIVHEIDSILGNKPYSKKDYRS

SMILES	cell count [1]	inhibition [1]	inhibition of aggregation [2]	nuclei count [2]	inhibition [3]	nuclei count [3]	fluorescence slope [4]	NADPH fluorescence slope [5]	slope [6]	inhibition [7]	inhibition [8]
Cc1cc(C(=O)OCC(=O)N2c3ccccc3CC2C)c(C)o1 (stereo not drawn)	733	-9.6% (inactive)	3.2% (inactive)	85.1%	-49.5% (inactive)	111%	-0.425 (inactive)	2.6e-05 (inactive)	0.00532 (inactive)	-14.2% (inactive)	-2.49% (inactive)
Cc1nnc(NC(=O)c2ccco2)s1	697	1.3% (inactive)	-21.8% (inactive)	107%	-34.3% (inactive)	110%	-0.521 (inactive)	-3.3e-05 (inactive)	0.00691 (inactive)	3.15% (inactive)	14.4% (inactive)
CCOC(=O)N1CCN(C(=O)c2ccc3c(=O)n(Cc4ccc(OC)cc4)c(=S)[nH]c3c2)CC1	475	-17% (inactive)	45.2% (active)	59.2%	2.4% (inactive)	88.2%	-0.496 (inactive)	-2.2e-05 (inactive)	0.00659 (inactive)	11.9% (inactive)	10% (inactive)
CCOC(=O)c1ccc(NC(=O)COc2ccc(-n3cnnn3)cc2)cc1	354	-0.5% (inactive)	-2.9% (inactive)	60.6%	5% (inactive)	102%	-0.405 (inactive)	-1.2e-05 (inactive)	0.00538 (inactive)	1.41% (inactive)	11.4% (inactive)
COc1cccc(/C=N/n2cnnc2)c1OCc1ccccc1	473	-2.6% (inactive)	-7% (inactive)	104%	2.5% (inactive)	109%	-0.448 (inactive)	1.1e-05 (inactive)	0.00389 (inactive)	20.5% (inactive)	12.5% (inactive)
Cn1c(=O)c2c(nc(NCc3ccccc3)n2CCCc2ccccc2)n(C)c1=O	759	-1.6% (inactive)	5.6% (inactive)	101%	-77.1% (inactive)	121%	-0.521 (inactive)	-1.3e-05 (inactive)	0.00474 (inactive)	16.3% (inactive)	26.8% (inactive)
COc1ccccc1N1CC(C(=O)Nc2cccc(C(=O)O)c2)CC1=O (stereo not drawn)	495	-16.1% (inactive)	10.1% (inactive)	76.3%	-32.1% (inactive)	127%	-0.547 (inactive)	2.1e-05 (inactive)	0.00458 (inactive)	-5.85% (inactive)	-4.45% (inactive)
CCOC(=O)C1CCN(c2cc(C)nc3cc(-c4cccc(F)c4)nn23)CC1	675	-4.7% (inactive)	12% (inactive)	97.8%	-82.8% (inactive)	99.1%	-0.35 (inactive)	-1.5e-05 (inactive)	0.00523 (inactive)	-8.57% (inactive)	-12.2% (inactive)
COc1ccc(N(CC(=O)NCCSC(C)(C)C)S(C)(=O)=O)c(OC)c1	387	-1.4% (inactive)	12.9% (inactive)	104%	-18.2% (inactive)	120%	-0.537 (inactive)	0.000155 (inactive)	0.00708 (inactive)	18.9% (inactive)	20.9% (inactive)
COc1ccccc1Nc1nc(N)nc(-c2cc3ccccc3o2)n1	153	1.2% (inactive)	-7.1% (inactive)	89.1%	25.7% (inactive)	85.7%	-0.332 (inactive)	-3.9e-05 (inactive)	0.00555 (inactive)	-39.9% (inactive)	-99.9% (inactive)
COc1ccc(-c2nc(C#N)c(N3CCOCC3)o2)cc1OC	257	-4.8% (inactive)	30.6% (active)	92.9%	-16.3% (inactive)	98.5%	-0.341 (inactive)	-1.9e-05 (inactive)	0.00341 (inactive)	9.75% (inactive)	-1.53% (inactive)
O=C(CSc1ccc2nnc(-c3ccccc3)n2n1)N1CCN(c2ccccc2)CC1	616	0.3% (inactive)	9.9% (inactive)	110%	-34.8% (inactive)	111%	-0.592 (inactive)	-3.7e-05 (inactive)	0.00674 (inactive)	-9.77% (inactive)	3.8% (inactive)
N#Cc1c(NC(=O)c2ccc(Br)o2)n(-c2ccccc2)c2nc3ccccc3nc12	275	-1.4% (inactive)	14.7% (inactive)	97.4%	-63.2% (inactive)	104%	-0.502 (inactive)	-2e-05 (inactive)	0.0121 (active)	19.9% (inactive)	18.8% (inactive)
C=C(C)Cn1c(-c2ccccc2)nc2ccccc21	326	-5.5% (inactive)	-4.2% (inactive)	113%	-17.6% (inactive)	104%	-0.512 (inactive)	-5.5e-05 (inactive)	0.00476 (inactive)	14.4% (inactive)	2.46% (inactive)
Cc1cc(Nc2ccc(C(=O)O)cc2)n2nc(C)nc2n1	822	3.9% (inactive)	9.8% (inactive)	109%	-13.7% (inactive)	106%	-0.543 (inactive)	-1.5e-05 (inactive)	0.00685 (inactive)	7.19% (inactive)	21% (inactive)
O=C(c1cc(-c2cccc(O)c2)on1)N1CCN(C(c2ccccc2)c2ccccc2)CC1	787	3.2% (inactive)	-5.2% (inactive)	96.8%	-70.7% (inactive)	116%	-0.601 (inactive)	-3.2e-05 (inactive)	0.00689 (inactive)	11% (inactive)	25.8% (inactive)
Cc1ccc(CNC(=O)C2CCCN(S(=O)(=O)c3cnc[nH]3)C2)cc1 (stereo not drawn)	768	-11% (inactive)	-30.5% (inactive)	102%	-23.4% (inactive)	92.7%	-0.538 (inactive)	-1.6e-05 (inactive)	0.00735 (inactive)	-2.34% (inactive)	15.9% (inactive)
O=S(=O)(Nc1cccnc1)c1cc(Cl)ccc1Cl	395	2.5% (inactive)	6.1% (inactive)	99.9%	26.2% (inactive)	115%	-0.286 (inactive)	2e-06 (inactive)	0.00524 (inactive)	23.6% (inactive)	7.22% (inactive)
COc1cccc2cc(C(=O)C3=C(O)C(=O)N(CCCN4CCOCC4)C3c3ccncc3)oc12 (stereo not drawn)	463	0.9% (inactive)	-8.5% (inactive)	103%	-14.9% (inactive)	120%	-0.478 (inactive)	-7.1e-05 (inactive)	0.00372 (inactive)	-11.8% (inactive)	10.6% (inactive)
CC1=Nn2c(nnc2-c2ccc(F)cc2)SC1	340	-2.4% (inactive)	4% (inactive)	107%	-66% (inactive)	95.6%	-0.33 (inactive)	-4.3e-05 (inactive)	0.00575 (inactive)	-12.4% (inactive)	-3.16% (inactive)
COc1ccc(N2CCN(C(=O)COc3ccc4ccccc4c3)CC2)cc1	737	7.3% (inactive)	7.5% (inactive)	93.8%	-29.6% (inactive)	111%	-0.468 (inactive)	-5.8e-05 (inactive)	0.00617 (inactive)	4.32% (inactive)	10.9% (inactive)
CC1CCN(CCc2nc3cc(NS(=O)(=O)c4ccc(F)cc4)ccc3n2C)CC1	392	6.1% (inactive)	13.2% (inactive)	97.6%	-31.1% (inactive)	106%	-0.5 (inactive)	-3.1e-05 (inactive)	0.00517 (inactive)	5.27% (inactive)	16% (inactive)
Cc1cc(C)n(-c2cc(N3CCOCC3)nc(-c3ccccc3)n2)n1	323	-14% (inactive)	-20.5% (inactive)	105%	-59.2% (inactive)	114%	-0.385 (inactive)	-1.3e-05 (inactive)	0.00416 (inactive)	6.61% (inactive)	12.6% (inactive)
Cc1ccc(Nc2nc(N)nc(CN3CCCCCC3)n2)cc1	350	6.8% (inactive)	2.4% (inactive)	96.1%	69.8% (active)	88.8%	-0.449 (inactive)	-2.5e-05 (inactive)	0.00438 (inactive)	8.97% (inactive)	24.6% (inactive)
Cc1cccc(C)c1NC(=O)CS(=O)CC(=O)NC1CCCc2ccccc21 (stereo not drawn)	562	-5.5% (inactive)	-3.7% (inactive)	62.2%	-73.7% (inactive)	108%	-0.61 (inactive)	-3e-05 (inactive)	0.00417 (inactive)	12.3% (inactive)	20.9% (inactive)
CCCCCn1c(CN2CCN(C(=O)OCC)CC2)nc2c1c(=O)[nH]c(=O)n2C	245	0.8% (inactive)	10.4% (inactive)	105%	16.4% (inactive)	78.3%	-0.564 (inactive)	7.1e-06 (inactive)	0.00615 (inactive)	28.1% (inactive)	19.9% (inactive)
O=C(NC1CCCC1)C(c1cccs1)N(C(=O)c1ccno1)c1ccccc1 (stereo not drawn)	648	-3.2% (inactive)	-3.9% (inactive)	101%	38.6% (inactive)	94.7%	-0.607 (inactive)	-4.3e-05 (inactive)	0.00635 (inactive)	3.89% (inactive)	21.8% (inactive)
O=C(C1CCCO1)N1CCN(Cc2nc3ccccc3c(=O)[nH]2)CC1 (stereo not drawn)	583	6.8% (inactive)	14% (inactive)	125%	-6.3% (inactive)	104%	-0.421 (inactive)	2.2e-05 (inactive)	0.00673 (inactive)	0.729% (inactive)	31% (inactive)
